In PubChem BioAssay AID504357 (The Scripps Research Institute Molecular Screening Center, 2011):
Several values for one entry are separate records, joined by “and”; a condition that tells them apart may be missing. Equal entries are not always repeated. Out of some 340,000 compounds screened, about 700 (0.21%) were called active. No stated cut-off is given here; in the data, active means inhibition above about 22% (passing the limit was not always enough); inactive means the rest. What follows is part of a selection rich in actives, with near analogues and random picks from the rest.

molecular target: Mu-type opioid receptor (Homo sapiens) + Delta-type opioid receptor (Homo sapiens) (UniProt P35372+P41143); assay: OPRM1-OPRD1 heterodimer inverse agonism – cell-based, luminescence, primary screen (AID 504357); conditions: cell-based MOR-DOR heterodimer luminescence, at 9.3 µM, active compounds read high;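 further: 0% = cells with DMSO and 100% = wells without cells with DMSO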
Sequence (P35372 whole entry, looked up): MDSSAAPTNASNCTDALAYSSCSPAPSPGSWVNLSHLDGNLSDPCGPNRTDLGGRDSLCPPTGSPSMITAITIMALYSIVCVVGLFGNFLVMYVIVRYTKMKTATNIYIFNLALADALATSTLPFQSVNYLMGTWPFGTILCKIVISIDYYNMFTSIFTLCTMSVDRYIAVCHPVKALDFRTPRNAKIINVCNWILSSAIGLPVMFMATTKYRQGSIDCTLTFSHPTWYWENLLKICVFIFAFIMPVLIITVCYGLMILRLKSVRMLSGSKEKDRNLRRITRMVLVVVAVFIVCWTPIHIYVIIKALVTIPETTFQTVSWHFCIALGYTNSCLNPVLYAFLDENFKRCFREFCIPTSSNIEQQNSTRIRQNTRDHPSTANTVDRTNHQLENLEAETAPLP
Sequence (P41143 whole entry, looked up): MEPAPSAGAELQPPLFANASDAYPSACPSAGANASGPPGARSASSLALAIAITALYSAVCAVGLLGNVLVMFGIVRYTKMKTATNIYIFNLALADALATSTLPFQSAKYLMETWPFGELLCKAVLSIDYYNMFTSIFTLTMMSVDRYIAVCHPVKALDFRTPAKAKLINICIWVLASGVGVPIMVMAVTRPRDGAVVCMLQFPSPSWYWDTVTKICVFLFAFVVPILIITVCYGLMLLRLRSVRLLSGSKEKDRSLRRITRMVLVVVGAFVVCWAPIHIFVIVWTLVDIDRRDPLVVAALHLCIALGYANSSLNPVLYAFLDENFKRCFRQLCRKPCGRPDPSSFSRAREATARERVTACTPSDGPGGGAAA

Structure (SMILES)	inhibition
COc1cc(NS(=O)(=O)c2ccc3ccccc3c2)c2ncccc2c1	38.6% (active)
O=C1C(Cl)=C(N2CCOCC2)C(=O)N1c1ccccc1	7.3% (inactive)
Cn1ccs/c1=N\S(=O)(=O)c1ccc(C(C)(C)C)cc1	4.78% (inactive)
Cc1ccc(Nc2nnc(SC(C)C(=O)NC3CC3)s2)cc1 (configuration not stated)	5.95% (inactive)
Oc1[nH]c2ccccc2c1N=Nc1c(F)c(F)c(F)c(F)c1F	13.1% (inactive)
Cc1ccc2nc(SCc3nnc(-c4ccccc4[N+](=O)[O-])o3)c(C#N)cc2c1	13% (inactive)
CCN(CC(=O)NCc1ccco1)S(=O)(=O)c1ccc(F)cc1	-7.35% (inactive)
CC1(C)NC(=O)N(CCOc2cccc(Oc3ccccc3)c2)C1=O	10.6% (inactive)
CCCCC(=O)NNC(=S)NC(=O)C(c1ccccc1)c1ccccc1	27.8% (active)
Cc1cc(C)c(S(=O)(=O)N2CCC(C(=O)OCc3c(C)noc3C)CC2)c(C)c1	6.69% (inactive)
CCOc1ccc(NC(=O)c2cccc3c2C(=O)N(CC2CCCO2)C3)cc1 (configuration not stated)	23.6% (active)
CCN1C[C@@H]2[C@@H]3C(=O)N(Cc4ccccc4)C(=O)[C@@H]3[C@](C)(C1=O)N2C(=O)c1ccc(C(C)(C)C)cc1	0.58% (inactive)
O=C(NCCSc1ncc(-c2ccccc2)[nH]1)c1ccco1	13.1% (inactive)
CC(=O)c1ccc(NC(=O)CCc2nnc3ccc(NCc4ccco4)nn23)cc1	18.1% (inactive)
COC(=O)Cc1c(-c2[nH]c3ccccc3c2CC(=O)OC)[nH]c2ccccc12	42.2% (active)
COc1ccccc1N1CCN(CC(=O)Nc2ccnn2C2CCCC2)CC1	0.88% (inactive)
CC(C)(C)SCCSC1=CC(=O)CC(c2ccccc2)C1 (configuration not stated)	-50% (inactive)
CC(C)CCSc1ncnc2c1oc1nc3c(cc12)COC(C)(C)C3	5.61% (inactive)
CCNc1nc(NC(C)C)nc(OCCOC(=O)c2ccccc2)n1	0.3% (inactive)
COc1cc(C(C)=O)ccc1OC(=O)CN1C(=O)c2ccccc2C1=O	17.3% (inactive)
Cc1ccc(NC2(C#N)C(=O)Nc3ccccc32)cc1 (configuration not stated)	63.2% (active)
N#Cc1cccc(NC(=O)CCC2CCCC2)c1	-3.46% (inactive)
O=S(=O)(c1ccc(Br)c2ccccc12)N1CCOCC1	15.2% (inactive)
CCn1cc(CCC(=O)NCc2ccc(F)cc2)c2ccccc21	-13.5% (inactive)

Structure (SMILES)	inhibition
COC(CNC(=O)c1ccc2c(c1)ncn2-c1cc(C)cc(C)c1)OC	13% (inactive)
O=C(NCCN1CCOCC1)/C(=C/c1ccc(F)cc1)NC(=O)c1ccccc1	18.7% (inactive)
O=C1CCC(=O)N(O)CCCCCNC(=O)CCC(=O)N(O)CCCCCNC(=O)CCC(=O)N(O)CCCCCN1	8.42% (inactive)
CCOc1ccc(S(=O)(=O)NCCC(=O)N2CCCCCCC2)cc1	-1.55% (inactive)
Cc1ccc(C(=O)CNc2ccc(F)cc2)cc1	42.7% (active)
O=C1C[C@@H]2c3c(cccc3CN1Cc1ccccc1)C[C@@H](O)[C@H]2O	1.13% (inactive)
O=C(/C=C/c1ccc(Cl)cc1)NCCCn1ccnc1	1.46% (inactive)
CCOC(=O)C1CCN(C(=O)CN2C(=O)c3cccnc3Oc3ccc(C)cc32)CC1	20% (inactive)
O/N=C(\c1ccc2c(c1)OCCO2)C1CCCCC1	10.1% (inactive)
C=CCN1C(=O)C(O)(CC(=O)c2ccc(Cl)cc2)c2ccccc21 (configuration not stated)	12% (inactive)
O=[N+]([O-])/C=C/c1ccc2c(ccn2Cc2ccccc2)c1	38.9% (active)
CC1CC2=C(CC1/C=N/NC(N)=S)C(C)(C)CCC2 (configuration not stated)	-16.2% (inactive)
CCSC1=NCCN1S(=O)(=O)c1ccc(F)cc1	2.33% (inactive)
Cc1ccc(-n2nc(-c3ccco3)cc2C(=O)NCc2cccnc2)cc1	10.7% (inactive)
Cc1ccc(Oc2cc(NC(=O)CCCn3nc(C)c([N+](=O)[O-])c3C)cc([N+](=O)[O-])c2)cc1	-12.5% (inactive)
COC(=O)CSc1nc2c(c(C3CC=CCC3)c1C#N)CCC2 (configuration not stated)	0.33% (inactive)
COC(=O)Cc1ccc(NC(=S)NCc2ccccc2)cc1	5.98% (inactive)
Cc1cccc(C2c3[nH]c4ccccc4c3CCN2C(=O)c2cc(-c3cccn3C)n[nH]2)n1 (configuration not stated)	-17.1% (inactive)
CNS(=O)(=O)c1ccc(N2CCCC2=O)c([N+](=O)[O-])c1	-2.31% (inactive)
Cc1ccc(S(=O)(=O)N(C)c2ccc(OCC(=O)NC3=NCCS3)cc2)cc1	7.13% (inactive)
CN(O)C(=S)c1ccccc1	41.1% (active)
O=C(CNC(=O)c1ccccc1Br)NCCSc1ccc(Br)cc1	3.63% (inactive)
Cc1nc2nc(SCC(=O)Nc3cccc(F)c3)[nH]c2cc1Br	-28.8% (inactive)
CN(C(=O)CCn1c(=S)oc2ccccc21)C1CCCCC1	10.3% (inactive)

Structure (SMILES)	inhibition
O=C(COC(=O)Cn1cnc2ccccc2c1=O)NCC12CC3CC(CC(C3)C1)C2	0.67% (inactive)
Cc1cc(Cl)c(S(=O)(=O)NCc2cccnc2)cc1OCC(N)=O	11.2% (inactive)
Cc1cccc(C)c1NC(=O)CN(C)C(=O)CCC(=O)c1ccccc1	3.3% (inactive)
CN(c1ccccc1)S(=O)(=O)c1cc(C(=O)N2CCN(c3ncccn3)CC2)ccc1Cl	2.36% (inactive)
CSc1ccccc1C(=O)OCC(=O)N1CCN(C(C)=O)CC1	12.6% (inactive)
CCOc1ccc(NC(=O)c2ccc(NC(=O)C3CCCO3)cc2)cc1 (configuration not stated)	12.6% (inactive)
CCn1cc(/C=C2/SC(=S)NC2=O)c(C)n1	9.33% (inactive)
CC(=O)c1ccc(NC(=O)C(C)N(C)CC(=O)Nc2ccccc2Cl)cc1 (configuration not stated)	2.42% (inactive)
Cc1cc(OC(=O)c2ccccc2)c([N+](=O)[O-])c(=O)[nH]1	-3.39% (inactive)
Cc1cccc(-n2c(Cc3cc(=O)[nH]c(=O)[nH]3)nnc2SCC(=O)Nc2cccc(C(F)(F)F)c2)c1	-3.78% (inactive)
Cc1cccc(C)c1NC(=O)C(Cl)C(=O)c1ccccc1 (configuration not stated)	34.4% (active)
CN(c1ccccc1)S(=O)(=O)c1ccc(NC(=O)COc2ccccc2)cc1	31.1% (active)
CCN(CC)C(=O)CN(c1cccc(OC)c1)S(=O)(=O)c1ccc(C)cc1	13% (inactive)
COc1ccc(N2CC(NS(=O)(=O)c3ccc4ccccc4c3)CC2=O)cc1 (configuration not stated)	7.42% (inactive)
O=C(CCl)NNc1cccc(Cl)n1	75% (active)
Cc1cc(C)cc(NC(=O)C2CCCN2S(=O)(=O)c2cccc3cccnc23)c1 (configuration not stated)	7.78% (inactive)
O=C(c1cc2ccccc2s1)N1CCN(c2ccccn2)CC1	5.35% (inactive)
CCc1cccc(C)c1NS(=O)(=O)c1cc(Br)cnc1N	-50.1% (inactive)
O=C(c1ccco1)N1CCN(C(=O)C2CC(c3ccc(Cl)c(Cl)c3)=NO2)CC1 (configuration not stated)	9.92% (inactive)
CSc1ccc(Cl)c(C(=O)OCC(=O)N2CCNC2=O)c1	16.2% (inactive)
COc1ccc(-n2c(O)c(C=NCC(c3ccco3)N3CCCC3)c3ccccc3c2=O)cc1OC (configuration not stated)	12.1% (inactive)
O=C(NCC1COc2ccccc2O1)C1(c2ccccc2)CCCC1 (configuration not stated)	4.79% (inactive)
CN1CC(=O)N=C1N	16.7% (inactive) and 15.6% (inactive)
Cc1cc(=O)oc2c1c(C)nn2-c1ccc(Cl)cc1	11% (inactive)
